Growth data for 13 compounds are collected here from PubChem BioAssay (NCI).

Among the test systems are SK-MEL-2 melanoma; EKVX NSCLC; SN12C renal; UO-31 renal; TK-10 renal; ACHN renal; CAKI-1 renal; A498 renal; CCRF-CEM leukemia; MOLT-4 leukemia.
Holding throughout (assay): NCI-60 one-dose screen, 48 h (100 = growth as untreated, 0 = no growth, -100 = all killed)
Conditions in all cases: 10 µM unless noted

Structures are written as SMILES. This is part of a sample that, as a whole, favours compounds with a hit. Of some 83,000 tested, about 20% had one in any assay.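 Single-concentration screen, 48 h exposure, 96-well plates. Endpoint: percent growth. Below 10 = active.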 Values without a mark were called inactive. Active and inactive are the calls of the source.

For the compound `Cn1cc(-c2nc(-c3c[nH]c4ncccc34)cs2)c2cc(F)ccc21`, the growth with SK-MEL-2 melanoma is 28.3%; in the assay on EKVX NSCLC, 14.5%; in the assay with SN12C renal, 51.3%; in the assay with UO-31 renal, 29.4%; in the assay on TK-10 renal, 23.2%; in the assay on ACHN renal, 24.1%. Further, the growth with CAKI-1 renal was 12.8%; in the assay with A498 renal, 42.3%; with CCRF-CEM leukemia, 25.8%; with MOLT-4 leukemia, 23.9%.

As to `COc1cccc(-c2nn(-c3ccccc3)cc2-c2ccnc(NCCCO)c2)c1`, the growth in the assay with SK-MEL-2 melanoma is -0.25% (active); in the assay with EKVX NSCLC, 67.6%; in the assay with SN12C renal, 34.3%; in the assay with UO-31 renal, 48.9%; with TK-10 renal, 63.1%; in the assay with ACHN renal it was 55.6%. In addition, the growth is 43% with CAKI-1 renal, 15.1% in the assay with A498 renal, 11.8% in the assay with CCRF-CEM leukemia and 25.1% in the assay with MOLT-4 leukemia.

In the case of `CN(C)c1ccc(-c2ccc(-c3ccc(C(=N)N)c(F)c3)s2)cc1`, the growth in the assay with SK-MEL-2 melanoma is -0.355% (active); in the assay on EKVX NSCLC it was -73.6% (active); with SN12C renal, -76.5% (active); with UO-31 renal, -92.6% (active); in the assay on TK-10 renal it was -85.5% (active); in the assay with ACHN renal, -95.8% (active). Further, the growth with CAKI-1 renal is -87.9% (active); with A498 renal, 4.91% (active); in the assay with CCRF-CEM leukemia it was -37.4% (active); in the assay with MOLT-4 leukemia, -19.3% (active).

`N#CC1c2ccccc2-c2ccccc2N1C(=O)c1ccccc1` (stereo not given): the growth was 72.7% with SK-MEL-2 melanoma; 29.5% in the assay on EKVX NSCLC; 33.3% in the assay with SN12C renal; 42.5% in the assay on UO-31 renal; 63.9% with TK-10 renal; 30.1% with ACHN renal. Moreover, the growth with CAKI-1 renal was 37.4%; in the assay with A498 renal it was 8.67% (active); in the assay on CCRF-CEM leukemia, 41.7%; in the assay with MOLT-4 leukemia it was 35.8%.

For `Cc1ccc(-c2ccc(/C=C(\C#N)c3nc(-c4ccco4)cs3)o2)cc1`, the growth in the assay on SK-MEL-2 melanoma is 104%; in the assay on EKVX NSCLC, 52.1%; in the assay with SN12C renal, 97.1%; in the assay with UO-31 renal it was 79%; in the assay on TK-10 renal, 69.9%; in the assay on ACHN renal, 98.6%. For the same compound, the growth is 94.5% with CAKI-1 renal, 106% in the assay on A498 renal, 79.1% in the assay on CCRF-CEM leukemia and 94.6% with MOLT-4 leukemia.

For the compound `O=[N+]([O-])c1ccc(/C=N\Nc2ccccc2)cc1`, the growth in the assay on SK-MEL-2 melanoma was 49.5%; in the assay on EKVX NSCLC, 76.6%; in the assay with SN12C renal, 87.3%; in the assay with UO-31 renal, 65.5%; in the assay with TK-10 renal it was 111%; in the assay on ACHN renal, 72.6%. The growth in the assay with CAKI-1 renal was 72.8%; in the assay on A498 renal, 75.3%; in the assay on MOLT-4 leukemia, 89.7%.

As for `c1cnc2[nH]cc(-c3csc(-c4cn(CCCN5CCCCC5)c5ccccc45)n3)c2c1`, the growth with SK-MEL-2 melanoma is 93.7%; in the assay with EKVX NSCLC it was 65.8%; in the assay with SN12C renal, 63.4%; with UO-31 renal, 43.8%; with TK-10 renal it was 115%; in the assay on ACHN renal, 60.2%. In addition, the growth in the assay on A498 renal was 83.8%; in the assay on CCRF-CEM leukemia, 6.17% (active).

As to `CCCCC[C@H]1C/C=C2/C(=O)C(Cl)=C[C@@H]2C/C=C\CCCC(=O)O[C@@H](CCCCC)C/C=C2/C(=O)C(Cl)=C[C@@H]2C/C=C\CCCC(=O)O1`, the growth was -46% (active) in the assay on SK-MEL-2 melanoma; 5.48% (active) with EKVX NSCLC; -42.2% (active) in the assay with SN12C renal; -89.9% (active) in the assay with UO-31 renal; -20.2% (active) in the assay on TK-10 renal; -93% (active) in the assay on ACHN renal. The figures for the growth with A498 renal and in the assay on CCRF-CEM leukemia were -77.4% (active) and 0.433% (active), respectively.

In the case of `C/C(=N\NC(=O)C(C)SC(C)C(=O)N/N=C(\C)c1cccnc1)c1cccnc1` (stereo not given), the growth in the assay on SK-MEL-2 melanoma was 93.8%; with EKVX NSCLC, 100%; in the assay with SN12C renal it was 106%; in the assay with UO-31 renal, 81%; in the assay with TK-10 renal it was 106%; in the assay with ACHN renal, 106%. Also, the growth in the assay on CAKI-1 renal is 97.7%; in the assay on A498 renal, 88.2%; in the assay with CCRF-CEM leukemia it was 99.4%; with MOLT-4 leukemia, 86.7%.

As to `CCC(=O)c1c(C)[nH]c(C)c1C`, the growth with SK-MEL-2 melanoma is 16.6%; with EKVX NSCLC, 103%; in the assay on SN12C renal it was 95.5%; in the assay on UO-31 renal, 67.1%; in the assay with TK-10 renal, 99.4%; in the assay with ACHN renal it was -33.4% (active). In addition, the growth is 46.4% in the assay on CAKI-1 renal, 103% in the assay with A498 renal, 98.5% in the assay with CCRF-CEM leukemia and 84% with MOLT-4 leukemia.

`CC(C)(C)n1cc(-c2ccnc(NCCCNS(=O)(=O)c3ccc(Cl)cc3)c2)c(-c2cccc(F)c2)n1`: the growth in the assay on SK-MEL-2 melanoma was 88.4%; in the assay on EKVX NSCLC, 56.2%; in the assay with SN12C renal, 73.9%; with UO-31 renal it was 66.5%; with TK-10 renal, 111%; in the assay on ACHN renal, 80.8%. The growth was 77.9% with CAKI-1 renal, 108% in the assay on A498 renal, 66.7% in the assay on CCRF-CEM leukemia and 55.1% in the assay with MOLT-4 leukemia.

Regarding `NNC(=O)c1nc2ccccc2[nH]1`, the growth with SK-MEL-2 melanoma was 99.4%; with EKVX NSCLC, 102%; in the assay with SN12C renal, 102%; in the assay with UO-31 renal, 101%; in the assay with TK-10 renal, 111%; with ACHN renal, 107%. In addition, the growth in the assay on CAKI-1 renal is 94.9%; with A498 renal it was 96.2%; in the assay with CCRF-CEM leukemia, 109%; with MOLT-4 leukemia it was 79.8%.

Consider `Cn1cc(-c2csc(-c3cn(C(=O)OC(C)(C)C)c4ccccc34)n2)c2cccnc21`, for which the growth was 66.3% in the assay on SK-MEL-2 melanoma; 72.3% with EKVX NSCLC; 87.6% in the assay on SN12C renal; 73.7% in the assay with UO-31 renal; 102% with TK-10 renal; 77.5% in the assay with ACHN renal. The growth in the assay with CAKI-1 renal is 58.7%; in the assay with A498 renal, 79.7%; with CCRF-CEM leukemia, 56.8%; with MOLT-4 leukemia, 50%.
